Several values for one entry are separate records, joined by “and”; a condition that tells them apart may be missing. Equal entries are not always repeated.

Common to all, as to type: functional
In assay [1] the test system is Plasmodium falciparum. As to the kind of experiment: GSK_TCMDC: Inhibition of Plasmodium falciparum 3D7 in whole red blood cells, using parasite LDH activity as an index of growth. Test compounds present at 2uM.
The subject of assay [2] is Plasmodium falciparum. As to the kind of experiment: GSK_TCMDC: Inhibition of Plasmodium falciparum Dd2 in whole red blood cells, using parasite LDH activity as an index of growth. Test compounds present at 2uM.
In a further assay the test system is HepG2. The experiment in a line: GSK_TCMDC: Percent inhibition of human HepG2 cell line. Test compounds present at 10uM.

For orientation: Inhibition means the change of the read-out against control, counted positive when it falls. A higher Inhibition goes with a strong effect. As to `Cc1ccc(C[C@@H](C)NC[C@H](O)c2cccc(C(F)(F)F)c2)cc1.O=C(O)/C=C/C(=O)O`, the Inhibition in the assay with Plasmodium falciparum [1] worked out at 100%; in the assay with Plasmodium falciparum [2], 79%; in the assay on HepG2, 10%.
Taken in the same sequence, the figures for `COC(=O)c1ccc(CC(C)NCC(O)c2cccc(Oc3cccc(C(F)(F)F)c3)c2)cc1.Cl` (stereo not given) were 91%, 73% and 19%.
Taken in the same sequence, the figures for `O=C1NCN(c2ccc(O)cc2)C12CCN(CCCC(c1ccc(F)cc1)c1ccc(F)cc1)CC2` were 94%, 34% and 20%.
The like results for `CC(Cc1ccc(Oc2ccc(Cl)cc2)cc1)NCC(O)c1cccc(Cl)c1` (stereo not given) were, in that order, 99%, 98% and 3%.
For the compound `Cl.O=C(c1cc(C(F)(F)F)cc(C(F)(F)F)c1)N1CCC(CCN2CCC3(CC2)C(=O)NCN3c2ccccc2)CC1Cc1ccc(Cl)c(Cl)c1` (stereo not given), the figures for the Inhibition in the assay with Plasmodium falciparum [1], in the assay on Plasmodium falciparum [2] and in the assay with HepG2 were 100%, 77% and 19%, respectively.
Taken in the same sequence, the figures for `COCCNCc1ccc(-c2cccc(CN(C(=O)CCC3CCCC3)C3CCN(Cc4ccccc4)CC3)c2)cc1.O=C(O)C(F)(F)F` were 91%, 86% and 50%.
The like results for `Cc1cccc(C(=O)Nc2ccnc(N(C)C3CCN(CC(C)C)CC3)c2)c1.O=C(O)C(F)(F)F` were, in that order, 95%, 6% and 10%.
The like results for `CN(C)CCCOc1ccc(CN2CCC(c3c[nH]c4ccc(NCC5CCCCC5)cc34)CC2)cc1.O=C(O)C(F)(F)F` were, in that order, 99%, 99% and 58%.
Take `COc1ccc2[nH]cc(C3=CCN(Cc4ccccc4)CC3)c2c1`: the Inhibition came to 90% in the assay with Plasmodium falciparum [1], 84% with Plasmodium falciparum [2] and 51% with HepG2.
For the compound `O=C(/C=C/c1ccccc1O)NC1CCC(CN2CCC(c3c[nH]c4ccccc34)CC2)CC1` (stereo not given), the Inhibition was 100% in the assay with Plasmodium falciparum [1]; 45% and 73% in the assay with Plasmodium falciparum [2]; 11% and 22% in the assay on HepG2.
For the compound `CC(=O)N(Cc1cccc(-c2cccc(CNCc3ccc4c(c3)OCO4)c2)c1)C1CCN(Cc2ccccc2)CC1.O=C(O)C(F)(F)F`, the Inhibition with Plasmodium falciparum [1] turned out to be 95%; in the assay on Plasmodium falciparum [2], 21%; in the assay on HepG2 it was 16%.
The like results for `Cc1cc(N(C)C2CCN(C)CC2)nc(Nc2ccc(Cl)cc2)n1` were, in that order, 98%, 90% and 15%.
Taken in the same sequence, the figures for `CC(Cc1ccc(OCCCCOc2ccccc2)cc1)NCCc1ccccc1Cl` (stereo not given) were 97%, 58% and 100%.
The like results for `COc1ccc(CCNCc2ccc3nc(N)c(C)cc3c2)cc1.Cl` were, in that order, 100%, 15% and 0%.
With `CN1CC=C(c2c[nH]c3ccc(-c4ccccc4)cc23)CC1`, the Inhibition came to 93% in the assay with Plasmodium falciparum [1], 60% in the assay with Plasmodium falciparum [2] and 14% with HepG2.
Regarding `O=C(C=Cc1ccc(Br)cc1)NC1CCC(CN2CCC(c3c[nH]c4ccccc34)CC2)CC1` (stereo not given), the figures for the Inhibition with Plasmodium falciparum [1], in the assay with Plasmodium falciparum [2] and with HepG2 were 100%, 98% and 71%, respectively.
Taken in the same sequence, the figures for `CC(=O)N(Cc1cccc(-c2cccc(CNCCc3ccccc3)c2)c1)C1CCN(Cc2ccccc2)CC1.O=C(O)C(F)(F)F` were 100%, 57% and 22%.
The like results for `CCCCCCCCNCC(O)c1ccc(Cl)c(Cl)c1.Cl` (stereo not given) were, in that order, 99%, 87% and 0%.
For the compound `CCCCCCCc1cc(O)c2c3c(c(=O)oc2c1)CN(C)CC3`, the Inhibition in the assay on Plasmodium falciparum [1] was 97%; in the assay on Plasmodium falciparum [2], 100%; in the assay on HepG2 it was 0%.
Taken in the same sequence, the figures for `O=C(NC1CCC(CN2CCC(c3c[nH]c4ccccc34)CC2)CC1)c1cc(-c2ccc(F)cc2F)ccc1O` (stereo not given) were 100%, 100% and 30%.
Taken in the same sequence, the figures for `CC[C@H]1CN2CC[C@@H]1C[C@@H]2[C@@H](O)c1cc(-c2ccc(F)cc2)nc2ccc(OC)cc12.Cl` were 98%, 64% and 18%.
Taken in the same sequence, the figures for `O=S(=O)(NC1CCC(CN2CCC(c3c[nH]c4ccccc34)CC2)CC1)c1ccc(Cl)c(Cl)c1` (stereo not given) were 97%, 32% and 36%.
As for `CN(c1ccnc(Nc2ccc(CS(C)(=O)=O)cc2)n1)C1CCN(Cc2ccccc2)CC1`, the Inhibition came out at 83% with Plasmodium falciparum [1], 9% in the assay on Plasmodium falciparum [2] and 10% in the assay on HepG2.
`N#Cc1c(Cl)cccc1Oc1ccc(S(=O)(=O)N2CCC(CN3CCC(c4c[nH]c5ccccc45)CC3)CC2)cc1`: the Inhibition in the assay with Plasmodium falciparum [1] stood at 100%; in the assay on Plasmodium falciparum [2], 67%; in the assay on HepG2 it was 36%.
As to `COc1ccc(NC(=S)NC(NC(=O)CF)C(Cl)(Cl)Cl)cc1[N+](=O)[O-]` (stereo not given), the Inhibition is 97% with Plasmodium falciparum [1], 0% in the assay on Plasmodium falciparum [2] and 66% in the assay with HepG2.
Turning to `Oc1ccc(CN2CCN(CCOC(c3ccccc3)c3ccc(Cl)cc3)CC2)cc1Cl` (stereo not given), the results for the Inhibition in the assay with Plasmodium falciparum [1], with Plasmodium falciparum [2] and in the assay with HepG2 were 98%, 97% and 11%, respectively.
In the case of `CC(C)CNCc1ccc(-c2cccc(CN(C(=O)Nc3ccccc3)C3CCN(Cc4ccccc4)CC3)c2)cc1.O=C(O)C(F)(F)F`, the Inhibition in the assay on Plasmodium falciparum [1] was found to be 100%; with Plasmodium falciparum [2] it was 95%; in the assay with HepG2, 48%.
Taken in the same sequence, the figures for `COc1cccc(CN2CCC(CCOC(c3ccccc3)c3ccccc3)CC2)c1O` were 97%, 99% and 33%.
Taken in the same sequence, the figures for `COc1coc(C(=O)NC2CCN(CC3(c4ccc(Cl)cc4)CCC3)CC2)c1OC` were 96%, 96% and 2%.
Taken in the same sequence, the figures for `O=c1c2ccccc2nc(/C=C/c2ccc([N+](=O)[O-])cc2)n1-c1ccccn1` were 98%, 96% and 5%.
